Laboratory results published in the supplement of paper PMC10849652.
About 8,800 targets were measured; listed, in parts, are those with a hit and a random draw of the rest. About 0.5% of all pairs of compound and target were hits.

Assays:
Experiment in all cases: log2 fold change, soluble protein after heating vs DMSO (PISA); higher = thermal stabilisation; K562 lysate, 10 uM; active = over 0.2 and 3.5 SD of the protein, either way, in both replicates (recomputed)
vemurafenib = compound: CCCS(=O)(=O)Nc1ccc(F)c(C(=O)c2c[nH]c3ncc(-c4ccc(Cl)cc4)cc23)c1F [vemurafenib]
Summary of the method: (§1)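 A 30 min treatment with 10 μM compound was applied to crude K562 extract at 1 mg/mL protein in PBS pH 7.4 with 1 mM MgCl2. Heating for 3 min spanned 48°C-58°C, after which aliquots were pooled, adjusted to 0.5% NP-40 at 4°C and spun at 21,000xg for 90 min. TMTpro 16plex LC-MS/MS of the supernatant, with channel sums equalised, gave values recorded as log-two fold change in thermal stability against solvent controls, from duplicates.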

[1] = compound: CCCS(=O)(=O)Nc1ccc(F)c(C(=O)c2c[nH]c3ncc(Cl)cc23)c1F
Summary of the method: as §1

barasertib = compound: CCN(CCCOc1ccc2c(Nc3cc(CC(=O)Nc4cccc(F)c4)[nH]n3)ncnc2c1)CCOP(=O)(O)O [barasertib]
Summary of the method: as §1

[2] = compound: CC[C@@H]1C(=O)N(C)c2cnc(Nc3ccc(C(=O)NC4CCN(C)CC4)cc3OC)nc2N1C1CCCC1
Summary of the method: as §1

volasertib = compound: CC[C@@H]1C(=O)N(C)c2cnc(Nc3ccc(C(=O)N[C@H]4CC[C@H](N5CCN(CC6CC6)CC5)CC4)cc3OC)nc2N1C(C)C [volasertib]
Summary of the method: as §1

[3] = compound: CCn1c(C(=O)N(C2CC2)C2CC2)cc2c3c(ncn3C)c(Nc3cc(C)n(C)n3)nc21
Summary of the method: as §1

[4] = compound: CCn1cc(-c2ccnc3[nH]c(-c4cccc(CN(C)C)c4)cc23)c(-c2ccc(NC(=O)N(C)C)cc2)n1
Summary of the method: as §1

[5] = compound: CN1CCC(CNc2ccc3ncc(-c4cccc(OC(F)(F)F)c4)n3n2)CC1
Summary of the method: as §1

saracatinib = compound: CN1CCN(CCOc2cc(OC3CCOCC3)c3c(Nc4c(Cl)ccc5c4OCO5)ncnc3c2)CC1 [saracatinib]
Summary of the method: as §1

sotrastaurin = compound: CN1CCN(c2nc(C3=C(c4c[nH]c5ccccc45)C(=O)NC3=O)c3ccccc3n2)CC1 [sotrastaurin]
Summary of the method: as §1

alvocidib = compound: CN1CC[C@H](c2c(O)cc(O)c3c(=O)cc(-c4ccccc4Cl)oc23)[C@H](O)C1 [alvocidib]
Summary of the method: as §1

Tubastatin A = compound: CN1CCc2c(c3ccccc3n2Cc2ccc(C(=O)NO)cc2)C1 [Tubastatin A]
Summary of the method: as §1

[6] = compound: CNC(=O)C1=CC=CC=C1NC2=NC(=NC=C2Cl)NC3=C(C=C(C=C3)N4CCOCC4)OC
Summary of the method: as §1

defactinib = compound: CNC(=O)c1ccc(Nc2ncc(C(F)(F)F)c(NCc3nccnc3N(C)S(C)(=O)=O)n2)cc1 [defactinib]
Summary of the method: as §1

[7] = compound: CNc1nc(-c2ccc3c(N)n[nH]c3c2)cc(N2C[C@@H](C(=O)NC3CCCCC3)CC[C@H]2C)n1
Summary of the method: as §1

encorafenib = compound: COC(=O)N[C@@H](C)CNc1nccc(-c2cn(C(C)C)nc2-c2cc(Cl)cc(NS(C)(=O)=O)c2F)n1 [encorafenib]
Summary of the method: as §1

[8] = compound: COC(=O)[C@H](CCSC)NC(=O)C1=C(C=C(C=C1)NC[C@H](CS)N)C2=CC=CC=C2
Summary of the method: as §1

alisertib = compound: COc1cc(Nc2ncc3c(n2)-c2ccc(Cl)cc2C(c2c(F)cccc2OC)=NC3)ccc1C(=O)O [alisertib]
Summary of the method: as §1

[9] = compound: COc1cc2nc(-c3cc(F)ccc3O)nc(N[C@@H]3CNC[C@H]3C(C)(C)O)c2cc1OC
Summary of the method: as §1

gefitinib = compound: COc1cc2ncnc(Nc3ccc(F)c(Cl)c3)c2cc1OCCCN1CCOCC1 [gefitinib]
Summary of the method: as §1

Measured: log2 fold change

RFC4 (UniProt P35249)
UniProt P35249, sequence (P35249 whole entry, looked up): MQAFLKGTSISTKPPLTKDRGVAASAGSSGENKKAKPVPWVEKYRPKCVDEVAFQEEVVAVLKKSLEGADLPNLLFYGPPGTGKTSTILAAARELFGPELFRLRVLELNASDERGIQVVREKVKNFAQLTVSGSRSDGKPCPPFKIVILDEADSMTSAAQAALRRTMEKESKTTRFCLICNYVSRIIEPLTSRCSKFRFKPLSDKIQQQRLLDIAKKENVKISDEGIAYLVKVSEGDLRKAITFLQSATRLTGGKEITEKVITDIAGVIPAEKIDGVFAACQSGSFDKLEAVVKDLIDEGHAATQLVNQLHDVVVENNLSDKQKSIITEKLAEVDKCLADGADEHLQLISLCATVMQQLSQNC
inactive: vemurafenib 0.047 | [1] 0.02 | barasertib 0.02 | [2] -0.012 | volasertib -0.042 | [3] 0.003 | [4] -0.086 | [5] 0.028 | saracatinib 0.044 | sotrastaurin 0.003 | alvocidib -0.018 | Tubastatin A -0.119 | [6] 0.018 | defactinib 0.009 | [7] -0.043 | encorafenib 0.018 | [8] 0.088 | alisertib 0.022 | [9] 0.003 | gefitinib -0.006

RPL8 (UniProt P62917)
inactive: vemurafenib -0.055 | [1] 0.013 | barasertib -0.042 | [2] -0.09 | volasertib -0.012 | [3] 0.021 | [4] 0.208 | [5] -0.014 | saracatinib -0.009 | sotrastaurin -0.038 | alvocidib 0.007 | Tubastatin A 0.023 | [6] 0.02 | defactinib 0.038 | [7] 0.104 | encorafenib 0.022 | [8] -0.046 | alisertib 0.018 | [9] -0.008 | gefitinib 0.011

RPS29 (UniProt P62273)
inactive: vemurafenib -0.005 | [1] 0.039 | barasertib -0.034 | [2] -0.028 | volasertib 0.078 | [3] 0.109 | [5] -0.262 | saracatinib -0.007 | sotrastaurin -0.133 | alvocidib 0.23 | Tubastatin A -0.052 | [6] -0.029 | defactinib -0.027 | [7] 0.081 | encorafenib -0.062 | [8] 0.151 | alisertib -0.278 | [9] 0.032 | gefitinib -0.138
active: [4] 1.01

SEC62 (UniProt Q99442)
UniProt Q99442, sequence (Q99442 whole entry, looked up): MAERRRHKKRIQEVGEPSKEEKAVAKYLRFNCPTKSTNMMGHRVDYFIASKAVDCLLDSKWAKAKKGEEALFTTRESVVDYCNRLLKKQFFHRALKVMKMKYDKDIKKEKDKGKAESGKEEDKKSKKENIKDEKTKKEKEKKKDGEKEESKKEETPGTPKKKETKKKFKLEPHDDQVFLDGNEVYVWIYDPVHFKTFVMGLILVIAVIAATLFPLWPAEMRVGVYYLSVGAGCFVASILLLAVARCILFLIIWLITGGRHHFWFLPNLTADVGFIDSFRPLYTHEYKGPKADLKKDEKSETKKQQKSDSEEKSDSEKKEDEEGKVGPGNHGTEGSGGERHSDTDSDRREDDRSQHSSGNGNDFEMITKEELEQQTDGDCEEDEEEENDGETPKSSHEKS
active: [4] 0.373
inactive: vemurafenib -0.024 | [1] 0.039 | barasertib 0.027 | [2] 0.017 | volasertib 0.011 | [3] 0 | [5] -0.12 | saracatinib -0.011 | sotrastaurin -0.04 | alvocidib 0.046 | Tubastatin A 0.07 | [6] 0.019 | defactinib 0.02 | [7] 0.045 | encorafenib -0.012 | [8] -0.084 | alisertib -0.003 | [9] -0.028 | gefitinib 0.004

SBF1 isoform 4 (UniProt O95248)
inactive: vemurafenib 0.118 | [1] 0.012 | barasertib 0.033 | [2] 0.071 | volasertib -0.111 | [3] 0.014 | [4] -0.107 | [5] 0.029 | saracatinib 0.062 | sotrastaurin 0 | alvocidib 0.005 | Tubastatin A 0.074 | [6] -0.054 | defactinib 0.022 | [7] -0.099 | encorafenib -0.004 | [8] -0.009 | alisertib 0.238 | [9] 0.008 | gefitinib 0.062

RPS9 (UniProt P46781)
inactive: vemurafenib -0.037 | [1] -0.01 | barasertib -0.003 | [2] -0.074 | volasertib -0.005 | [3] 0.03 | [5] -0.063 | saracatinib 0 | sotrastaurin -0.023 | alvocidib 0.053 | Tubastatin A 0.006 | [6] -0.036 | defactinib -0.064 | [7] 0.006 | encorafenib -0.022 | [8] 0.065 | alisertib 0.004 | [9] -0.003 | gefitinib -0.033
active: [4] 0.302

RIOK2 (UniProt Q9BVS4)
UniProt Q9BVS4, sequence (Q9BVS4 whole entry, looked up): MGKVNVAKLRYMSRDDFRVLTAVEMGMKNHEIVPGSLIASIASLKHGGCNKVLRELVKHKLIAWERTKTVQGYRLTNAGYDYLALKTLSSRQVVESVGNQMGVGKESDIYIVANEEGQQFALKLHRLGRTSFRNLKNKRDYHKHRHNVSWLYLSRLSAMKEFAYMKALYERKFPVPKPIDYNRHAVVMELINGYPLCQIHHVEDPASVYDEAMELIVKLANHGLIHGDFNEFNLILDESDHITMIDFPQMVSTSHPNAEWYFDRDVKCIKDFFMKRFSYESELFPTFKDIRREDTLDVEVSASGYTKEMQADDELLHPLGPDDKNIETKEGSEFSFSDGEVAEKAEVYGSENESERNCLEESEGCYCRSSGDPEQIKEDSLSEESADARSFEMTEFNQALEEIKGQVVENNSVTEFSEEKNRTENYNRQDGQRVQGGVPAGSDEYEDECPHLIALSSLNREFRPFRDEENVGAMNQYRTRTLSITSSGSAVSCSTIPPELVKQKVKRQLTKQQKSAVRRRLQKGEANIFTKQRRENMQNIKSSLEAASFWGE
inactive: vemurafenib -0.074 | [1] 0.006 | barasertib -0.053 | [2] 0.016 | volasertib -0.026 | [3] -0.03 | [4] -0.115 | [5] 0.066 | saracatinib -0.023 | sotrastaurin 0.04 | alvocidib -0.021 | Tubastatin A -0.098 | defactinib 0.105 | [7] 0.127 | encorafenib -0.025 | [8] 0.029 | alisertib -0.005 | [9] -0.051 | gefitinib -0.011
active: [6] 0.438

RAB8B (UniProt Q92930)
UniProt Q92930, sequence (Q92930 whole entry, looked up): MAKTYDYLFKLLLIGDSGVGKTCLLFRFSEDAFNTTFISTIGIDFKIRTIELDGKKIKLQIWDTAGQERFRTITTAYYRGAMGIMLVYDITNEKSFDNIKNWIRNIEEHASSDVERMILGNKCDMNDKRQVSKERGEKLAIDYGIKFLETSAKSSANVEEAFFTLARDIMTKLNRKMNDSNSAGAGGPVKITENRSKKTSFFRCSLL
inactive: vemurafenib -0.137 | [1] 0 | barasertib -0.036 | [2] 0.028 | volasertib -0.036 | [3] 0.007 | [4] 0.252 | [5] -0.142 | saracatinib 0.08 | sotrastaurin -0.024 | alvocidib 0.037 | Tubastatin A 0.034 | [6] -0.011 | defactinib -0.016 | [7] -0.026 | encorafenib -0.002 | [8] -0.045 | alisertib 0.016 | [9] 0.015 | gefitinib 0.115

RAB3IL1 (UniProt Q8TBN0)
UniProt Q8TBN0, sequence (Q8TBN0 whole entry, looked up): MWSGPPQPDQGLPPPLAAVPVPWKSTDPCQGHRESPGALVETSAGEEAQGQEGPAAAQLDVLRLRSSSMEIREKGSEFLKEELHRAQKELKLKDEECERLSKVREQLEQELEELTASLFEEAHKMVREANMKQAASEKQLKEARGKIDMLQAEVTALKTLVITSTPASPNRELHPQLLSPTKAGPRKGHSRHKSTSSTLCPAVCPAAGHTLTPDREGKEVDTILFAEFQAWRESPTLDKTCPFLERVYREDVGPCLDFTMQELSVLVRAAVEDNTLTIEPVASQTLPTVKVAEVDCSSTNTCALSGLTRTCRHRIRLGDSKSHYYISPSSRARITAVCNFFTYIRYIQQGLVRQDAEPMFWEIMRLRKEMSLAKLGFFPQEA
inactive: vemurafenib -0.018 | [1] 0.017 | barasertib 0.054 | [2] 0.022 | volasertib -0.008 | [3] 0.054 | [4] 0.025 | [5] -0.016 | saracatinib 0.033 | sotrastaurin -0.024 | alvocidib 0.027 | Tubastatin A -0.021 | [6] 0.022 | defactinib 0.007 | [7] 0.009 | encorafenib -0.006 | [8] -0.031 | alisertib -0.013 | [9] 0.039 | gefitinib 0.014

RBM23 isoform 2 (UniProt Q86U06)
UniProt Q86U06, sequence (Q86U06 whole entry, looked up): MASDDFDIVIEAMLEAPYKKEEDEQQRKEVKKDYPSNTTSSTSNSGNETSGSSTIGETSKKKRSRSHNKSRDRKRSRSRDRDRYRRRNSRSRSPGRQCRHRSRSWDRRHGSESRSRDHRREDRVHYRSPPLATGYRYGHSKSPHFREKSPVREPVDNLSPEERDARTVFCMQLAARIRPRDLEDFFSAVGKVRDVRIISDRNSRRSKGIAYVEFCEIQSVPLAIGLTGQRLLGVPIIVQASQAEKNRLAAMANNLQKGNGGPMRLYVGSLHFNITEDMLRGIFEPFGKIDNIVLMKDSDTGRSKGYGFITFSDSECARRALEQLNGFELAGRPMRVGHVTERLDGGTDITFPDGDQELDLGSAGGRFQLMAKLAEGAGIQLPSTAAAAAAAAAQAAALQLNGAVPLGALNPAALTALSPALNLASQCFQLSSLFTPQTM
inactive: vemurafenib 0.2 | [1] 0.02 | barasertib 0.234 | [2] -0.153 | volasertib -0.011 | [3] 0.058 | [4] -0.01 | [5] -0.143 | saracatinib 0.064 | sotrastaurin 0.131 | alvocidib -0.056 | Tubastatin A -0.084 | [6] 0.133 | defactinib -0.037 | [7] 0.181 | encorafenib 0.335 | [8] -0.003 | alisertib 0.11 | [9] 0.137 | gefitinib 0.057

RAC2 (UniProt P15153)
inactive: vemurafenib 0.028 | [1] 0.034 | barasertib 0.054 | [2] 0.049 | volasertib -0.071 | [3] -0.001 | [4] -0.011 | [5] 0.008 | saracatinib 0.045 | sotrastaurin -0.058 | alvocidib 0.047 | Tubastatin A -0.086 | [6] 0.082 | defactinib 0.007 | [7] 0.06 | encorafenib -0.022 | [8] -0.001 | alisertib 0.051 | [9] 0.056 | gefitinib 0.016

RIOK1 (UniProt Q9BRS2)
UniProt Q9BRS2, sequence (Q9BRS2 whole entry, looked up): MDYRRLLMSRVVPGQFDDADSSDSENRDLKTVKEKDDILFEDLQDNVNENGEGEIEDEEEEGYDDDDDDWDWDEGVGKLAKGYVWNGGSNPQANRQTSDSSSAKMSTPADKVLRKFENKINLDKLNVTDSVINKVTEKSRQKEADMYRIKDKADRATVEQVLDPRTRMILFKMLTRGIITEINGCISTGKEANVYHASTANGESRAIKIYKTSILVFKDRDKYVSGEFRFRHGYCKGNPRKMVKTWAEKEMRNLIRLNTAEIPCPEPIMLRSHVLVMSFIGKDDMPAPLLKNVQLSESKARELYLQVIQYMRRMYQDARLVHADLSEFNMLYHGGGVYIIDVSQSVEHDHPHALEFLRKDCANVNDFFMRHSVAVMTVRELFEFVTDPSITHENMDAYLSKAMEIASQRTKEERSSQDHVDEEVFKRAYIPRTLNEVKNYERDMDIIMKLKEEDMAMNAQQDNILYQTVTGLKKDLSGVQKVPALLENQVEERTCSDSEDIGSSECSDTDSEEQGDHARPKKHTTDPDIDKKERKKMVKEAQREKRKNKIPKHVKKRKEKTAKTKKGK
inactive: vemurafenib 0.021 | [1] 0.023 | barasertib 0.001 | [2] 0.02 | volasertib -0.093 | [3] 0.004 | [4] 0.017 | [5] 0.057 | saracatinib 0.032 | sotrastaurin 0.001 | alvocidib 0 | Tubastatin A 0.005 | [6] 0.008 | defactinib -0.009 | encorafenib 0.006 | [8] -0.006 | alisertib 0.01 | [9] 0.168 | gefitinib -0.019
active: [7] 0.413

RDH14 (UniProt Q9HBH5)
UniProt Q9HBH5, sequence (Q9HBH5 whole entry, looked up): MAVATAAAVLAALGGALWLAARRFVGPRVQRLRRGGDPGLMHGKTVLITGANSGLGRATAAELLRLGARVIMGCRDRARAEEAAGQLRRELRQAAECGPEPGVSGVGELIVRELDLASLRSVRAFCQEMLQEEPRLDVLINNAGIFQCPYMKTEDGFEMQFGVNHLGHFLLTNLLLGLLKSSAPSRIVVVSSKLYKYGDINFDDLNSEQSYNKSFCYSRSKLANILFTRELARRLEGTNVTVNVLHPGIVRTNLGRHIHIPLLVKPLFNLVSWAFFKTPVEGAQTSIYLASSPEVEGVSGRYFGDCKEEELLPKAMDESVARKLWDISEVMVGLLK
inactive: vemurafenib 0.038 | [1] 0.026 | barasertib -0.007 | [2] -0.076 | volasertib -0.022 | [3] 0.009 | [4] -0.228 | [5] 0.061 | saracatinib -0.015 | sotrastaurin 0.074 | alvocidib -0.001 | Tubastatin A -0.033 | [6] 0.088 | defactinib -0.044 | [7] -0.123 | encorafenib -0.028 | [8] -0.199 | alisertib 0.07 | [9] -0.043 | gefitinib -0.07

RBBP8 isoform 2 (UniProt Q99708)
UniProt Q99708, sequence (Q99708 whole entry, looked up): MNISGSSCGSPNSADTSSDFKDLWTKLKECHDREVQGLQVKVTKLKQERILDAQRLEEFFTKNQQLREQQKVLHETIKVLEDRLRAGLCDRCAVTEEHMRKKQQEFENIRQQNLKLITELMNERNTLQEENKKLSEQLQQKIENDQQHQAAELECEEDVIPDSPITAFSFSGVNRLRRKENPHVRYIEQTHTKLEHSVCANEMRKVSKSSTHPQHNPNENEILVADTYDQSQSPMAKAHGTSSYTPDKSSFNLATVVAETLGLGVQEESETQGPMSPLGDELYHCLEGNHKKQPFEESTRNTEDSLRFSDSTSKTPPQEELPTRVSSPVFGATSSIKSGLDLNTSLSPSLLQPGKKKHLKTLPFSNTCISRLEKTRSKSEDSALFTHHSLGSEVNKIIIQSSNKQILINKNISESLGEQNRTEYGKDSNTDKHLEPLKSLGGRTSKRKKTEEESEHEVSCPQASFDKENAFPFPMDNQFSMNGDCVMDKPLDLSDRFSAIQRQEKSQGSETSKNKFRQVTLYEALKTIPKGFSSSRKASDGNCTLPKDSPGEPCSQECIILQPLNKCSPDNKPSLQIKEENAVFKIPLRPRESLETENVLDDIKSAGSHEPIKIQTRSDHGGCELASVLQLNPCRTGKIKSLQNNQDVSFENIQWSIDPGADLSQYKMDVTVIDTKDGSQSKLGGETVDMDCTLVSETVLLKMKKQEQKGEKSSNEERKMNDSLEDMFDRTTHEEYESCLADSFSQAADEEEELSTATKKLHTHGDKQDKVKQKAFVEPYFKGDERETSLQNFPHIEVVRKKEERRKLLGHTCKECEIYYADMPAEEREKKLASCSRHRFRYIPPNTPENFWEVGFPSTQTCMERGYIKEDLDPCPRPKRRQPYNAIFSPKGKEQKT
inactive: vemurafenib 0.002 | [1] 0.182 | barasertib -0.013 | [2] 0.079 | volasertib -0.019 | [3] -0.065 | [4] 0.065 | [5] -0.021 | saracatinib 0.018 | sotrastaurin -0.017 | alvocidib 0.013 | Tubastatin A 0.07 | [6] 0.061 | defactinib -0.023 | [7] 0.108 | encorafenib -0.039 | [8] -0.074 | alisertib -0.008 | [9] 0.009 | gefitinib -0.014

SAR1A (UniProt Q9NR31)
UniProt Q9NR31, sequence (Q9NR31 whole entry, looked up): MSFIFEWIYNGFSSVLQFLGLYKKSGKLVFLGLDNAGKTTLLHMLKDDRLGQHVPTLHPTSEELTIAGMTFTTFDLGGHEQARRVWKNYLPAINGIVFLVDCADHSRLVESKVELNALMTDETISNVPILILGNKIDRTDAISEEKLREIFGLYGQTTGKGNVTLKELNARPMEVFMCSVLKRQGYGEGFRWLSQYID
inactive: vemurafenib 0.109 | [1] 0 | barasertib 0.07 | [2] 0.03 | volasertib -0.05 | [3] 0.021 | [4] -0.009 | [5] -0.108 | saracatinib 0.025 | sotrastaurin 0.084 | alvocidib -0.034 | Tubastatin A 0.153 | [6] 0.03 | defactinib 0.086 | [7] 0.086 | encorafenib 0.152 | [8] 0.084 | alisertib 0.134 | [9] 0.161 | gefitinib 0.156

RPN2 (UniProt P04844)
UniProt P04844, sequence (P04844 whole entry, looked up): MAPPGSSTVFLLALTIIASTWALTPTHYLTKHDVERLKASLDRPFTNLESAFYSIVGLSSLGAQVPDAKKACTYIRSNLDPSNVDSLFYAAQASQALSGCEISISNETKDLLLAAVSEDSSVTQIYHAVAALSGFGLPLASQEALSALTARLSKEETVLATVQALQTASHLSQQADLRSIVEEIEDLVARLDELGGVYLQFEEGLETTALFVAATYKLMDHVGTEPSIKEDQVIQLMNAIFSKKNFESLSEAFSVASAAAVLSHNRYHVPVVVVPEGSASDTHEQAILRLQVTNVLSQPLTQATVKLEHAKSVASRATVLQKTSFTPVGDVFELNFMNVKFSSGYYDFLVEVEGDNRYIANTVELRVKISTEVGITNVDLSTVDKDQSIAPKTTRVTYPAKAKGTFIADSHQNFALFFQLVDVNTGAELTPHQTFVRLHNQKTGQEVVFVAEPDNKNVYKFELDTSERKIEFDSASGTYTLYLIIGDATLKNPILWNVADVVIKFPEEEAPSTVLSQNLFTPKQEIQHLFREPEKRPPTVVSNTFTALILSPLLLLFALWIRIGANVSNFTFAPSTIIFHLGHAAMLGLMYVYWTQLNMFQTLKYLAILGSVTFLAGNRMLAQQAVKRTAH
inactive: vemurafenib 0.009 | [1] 0.008 | barasertib 0.019 | [2] 0 | volasertib 0.003 | [3] -0.003 | [4] -0.084 | [5] 0.033 | saracatinib 0.008 | sotrastaurin 0.008 | alvocidib -0.024 | Tubastatin A 0.001 | [6] -0.024 | defactinib -0.006 | [7] -0.01 | encorafenib 0.041 | [8] -0.031 | alisertib -0.008 | [9] -0.03 | gefitinib 0.011
